Data reported in PubChem BioAssay (EPA / NIEHS).
Where “and” joins values, the source holds several entries; their conditions need not be identical. Equal values may be shown once. Results filed as inconclusive are left out. The source holds several records for some structures; these can differ, active in one and inactive in another. Calls of active or inactive are those of the source. The calls were made as follows: active = hit-call score of the fitted dose curve at least 0.9, where 1 is the maximum; inconclusive = response in the unintended direction; inactive = score below 0.9.

molecular target: Nuclear receptor subfamily 1 group I member 2 (Mus musculus) (UniProt O54915); assay: ATG_mPXR_XSP2: Attagene TRANS-FACTORIAL Multi-Species (XSP1) HepG2 Assay for mouse Pregnane X Receptor (PXR) (AID 2283831)
Protocol: ATG_XSP2_multi-species_TRANS is a cell-based, multiplexed assay created by modifying the existing Attagene TRANS-FACTORIAL system to include a panel of nuclear receptors from some or all the following species: human (Homo sapiens), mouse (Mus musculus), frog (Xenopus laevis), zebrafish (Danio rerio), chicken (Gallus gallus), and turtle (Chrysemys picta). The ECOTOX-FACTORIAL format uses HepG2, a human liver cell line, with measurements taken at 24 hours after chemical dosing in a 24-well plate. Xsp2 included 3 nM 6-alpha-fluorotestosterone and 1.5 nM norgestrel to stimulate the androgen receptor.ATG_mPXR_XSP2 is one of 29 assay components measured or calculated from the ATG_XSP2_multi-species_TRANS assay. It is designed to make measurements of mRNA induction, a form of inducible reporter, as detected with fluorescence intensity signals by Reverse transcription polymerase chain reaction (RT-PCR) and Capillary electrophoresis technology.The assay endpoint ATG_mPXR_XSP2 was analyzed in the positive analysis fitting direction relative to DMSO as the negative control and baseline of activity. Using a type of inducible reporter, measures of mRNA for gain-of-signal activity can be used to understand the reporter gene at the transcription factor-level as they relate to the gene PXR. Furthermore, this assay endpoint can be referred to as a primary readout, because this assay has produced multiple assay endpoints where this one serves a reporter gene function. To generalize the intended target to other relatable targets, this assay endpoint is annotated to the nuclear receptor intended target family, where the subfamily is non-steroidal.
Human liver HepG2 cells are transiently transfected with multiple reporter transcription units (MRTUs) in 6-well plates using FuGene 6 reagent (Roche; 3 ml FuGene/1 mg DNA). The MRTU constructs are regulated by a cis-regulating element (promoter). […] A major difference between the CIS and TRANS system is that in CIS activities of endogenous TFs are measured, whereas the TRANS assay evaluates changes in activities of exogenous, chimeric NR-Gal4 proteins. […] At the end of 24 hour incubation, total RNA was isolated using TriZol reagent (Invitrogen). The isolated RNA is then reverse-transcribed using oligo(dT) primer and Mo-MLV reverse transcriptase (Invitrogen) with DNAse I (Ambion) treatment for 30 min. The one-tenth of the produced cDNA was amplified by PCR using Taq DNA polymerase (Invitrogen) and two reporter sequence-specific primers. The PCR products were fluorescently labeled by primer extension with 6-arboxyfluorescein (6-FAM) 5'-labeled reporter sequence-specific primer (2 min at 95 C, 20 s at 68 C and 10 min at 72 C) and these products were digested with 5U of HpaI (New England Biolabs) for 2h at 37 C. The fragments were purified using Qiaquick PCR columns (Qiagen), analyzed on an ABI 3130xL genetic analyzer (Applied Biosystems) with peak positions identified by using a set of X-rhodamine (ROX)-labeled MapMarker1000 molecular weight standards (BioVentures). The raw capillary electrophoresis data was processed using Attagraph software (Attagene).

Chain of Nuclear receptor subfamily 1 group I member 2 (Mus musculus) (O54915 whole entry, looked up): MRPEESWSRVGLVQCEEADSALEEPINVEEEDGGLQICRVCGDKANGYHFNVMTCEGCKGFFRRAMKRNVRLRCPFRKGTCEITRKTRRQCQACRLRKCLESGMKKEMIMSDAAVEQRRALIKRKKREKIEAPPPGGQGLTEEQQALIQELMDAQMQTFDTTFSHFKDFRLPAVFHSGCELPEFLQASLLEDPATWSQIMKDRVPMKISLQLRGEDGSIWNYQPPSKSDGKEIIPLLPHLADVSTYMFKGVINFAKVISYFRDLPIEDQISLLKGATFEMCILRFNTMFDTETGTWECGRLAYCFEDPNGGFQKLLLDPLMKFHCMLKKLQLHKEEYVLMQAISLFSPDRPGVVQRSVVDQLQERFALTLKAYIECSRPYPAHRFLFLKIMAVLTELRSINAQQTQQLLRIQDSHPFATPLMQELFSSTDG

| Compound | AC50 | outcome |
| --- | --- | --- |
| CCCCC(CC)COC(=O)c1ccccc1C(=O)O (configuration not stated) | 3.81 µM (active) |  |
| CC1(C)C(C=C(Cl)Cl)C1C(=O)OCc1cccc(Oc2ccccc2)c1 (configuration not stated) | 3.06 µM (active) |  |
| CCCCC(CC)CN1C(=O)C2C3C=CC(C3)C2C1=O (configuration not stated) | 1.34 µM (active) |  |
| N[C@@H](Cc1cc(I)c(Oc2ccc(O)c(I)c2)c(I)c1)C(=O)O | 22.7 µM (active) |  |
| C=CCOC(Cn1ccnc1)c1ccc(Cl)cc1Cl (configuration not stated) | 1.34 µM (active) |  |
| Oc1ccc(C(c2ccc(O)cc2)C(Cl)(Cl)Cl)cc1 |  | inactive |
| CCN(Cc1c(F)cccc1Cl)c1c([N+](=O)[O-])cc(C(F)(F)F)cc1[N+](=O)[O-] | 284 nM (active) and 656 nM (active) |  |
| CN(C)C(=O)Nc1ccc(Cl)c(Cl)c1 | 6.9 µM (active) | inactive |
| C#C[C@]1(O)CC[C@H]2[C@@H]3CCC4=CC(=O)CC[C@@H]4[C@H]3CC[C@@]21CC |  | inactive |
| CSC(=O)c1cccc2nnsc12 |  | inactive |
| CC(=O)S[C@@H]1CC2=CC(=O)CC[C@]2(C)[C@H]2CC[C@@]3(C)[C@@H](CC[C@@]34CCC(=O)O4)[C@H]12 | 0.483 µM (active) |  |
